This is part of a sample that, as a whole, favours compounds with a hit. Of some 83,000 tested, about 20% had one in any assay.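 Results are percent growth after 48 hours of single-concentration exposure. 100 means growth as in untreated cells, lower positive values show inhibition; negative values down to -100 show cell death.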 Activity calls are given as the source filed them. Rule for the calls: active = growth percent below 10; inactive = the rest.
Each compound was assayed on MDA-MB-468 breast (assay: NCI-60 one-dose screen, 48 h (100 = growth as untreated, 0 = no growth, -100 = all killed)). Conditions: 10 µM unless noted.
With `COc1cccc(/C=N\NC(=O)c2ccncc2)c1O` the growth was 64.4% (inactive).
For `COC(=O)[C@H](C)NC(=O)c1ccc(NC(=O)c2[nH]c(C)c(Cl)c2Cl)c(OCCN)c1`, the growth was 107% (inactive).
In the case of `COc1ccc(N=Nc2ccc(O)c(=O)cc2)cc1`, the growth is reported as -31.9% (active).
For `O=C(O)/C=C\C(=O)Nc1ccc2c(c1)Cc1cc(F)ccc1-2`, the growth was 109% (inactive).
